AMA1 RON2 block: inhibitors of Plasmodium falciparum AMA1-RON2 interaction | AlphaScreen AMA1-biotinylated RON2 peptide binding | actives 0.2% (n = 360,000) | Potency, µM (titrated, usually from 58.2 µM), usual class: inhibitors; also: nearly all actives have a fitted effect of over 45% in size
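AMA1 (3D7) with his tag at 25 nM final met compounds first, then biotinylated RON2 peptide at 25 nM; detection used donor plus acceptor beads, 10 µg/mL apiece, read by AlphaScreen after 30 min at room temperature.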
SARS PLpro yeast: SARS-CoV PLP inhibition in yeast; S. cerevisiae expressing SARS-CoV PLpro, growth rescue; Potency, µM (top dose mostly 32.9 µM), hits mostly activators; actives 0.19% (n = 330,000); calls by dose curve; also: nearly all actives have a fitted effect of over 55% in size
Pf growth 48h: P. falciparum growth inhibition at 48 hours (one generation) | P. falciparum luciferase growth in erythrocytes, 48 h | Potency, µM (titrated, usually from 28.7 µM), hits mostly inhibitors | actives 5.9% (n = 310,000) | AID 504832
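A one-generation exposure of luciferase-tagged malaria parasites in RPMI 1640/Albumax erythrocyte culture, 37 C and 5% CO2. Inhibition is inferred from decreased luminescence after adding detection reagent.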
Pf growth 96h: P. falciparum growth inhibition at 96 hours | P. falciparum luciferase reporter growth, 96 h | Potency, µM (highest dose often 28.7 µM), most hits filed as inhibitors | actives 6.9% (n = 320,000) | AID 504834
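Cell-based qHTS: luciferase-tagged P. falciparum in erythrocytes (2% hematocrit, 0.05% parasitemia final) incubated with compounds for 96 hours, 37 C, 5% CO2; luciferase detection reagent then added and luminescence measured.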
A number is an active result; . = inactive; ? = inconclusive; / = no result shown; [ ] = another dose, or the depositor's remark. This is a sample that favours compounds with a hit; in the whole collection about 9.4% have one here. Unless noted, calls follow the shape of the dose curve; as a rule, active = well fitted curve in the direction sought with a large enough effect; inconclusive = small, poorly fitted or top-dose-only effect, or another doubt; inactive = no such curve, though single readings can be large; an effect the other way counts as inactive or inconclusive.

SMILES	AMA1 RON2 block	SARS PLpro yeast	Pf growth 48h	Pf growth 96h
CCOc1ccc(S(=O)(=O)Nc2ccc(C(=O)NCC3(N4CCCCC4)CCCCC3)cc2)cc1	.	.	3.3µM	1.2µM
N#Cc1c(N(CC(=O)O)CC(=O)O)sc(C(=O)O)c1CC(=O)O	/	/	.	.
CC(=O)c1ccc(NC(=O)CCNS(=O)(=O)c2cccc3nonc23)cc1	.	.	.	.
COc1cc(OC)cc(-c2c(C#Cc3ccsc3)c3cc(-c4ccc5cc[nH]c5c4)ccc3n2C)c1	.	.	?	1.85µM
CSc1ccc(C(=O)C2CCCN(C(=O)c3nn(C)c(=O)c4ccccc34)C2)cc1 (stereo unspecified)	.	.	.	.
O=C(COc1ccc2c(c1)C(=O)CC1(CCCCC1)O2)NCc1ccccc1	.	.	8.28µM	3.7µM
CC1CCCCN1C(=O)CSc1nnc2ccccn12 (stereo unspecified)	.[11.6 µM]	.	/	/
COc1ccc(-c2cc(C(=O)N3CCN(c4ccccc4)CC3)no2)cc1OC	.	.	.	/
O=C(N/N=C/c1cc(Br)ccc1OC(=O)c1ccc(Br)cc1)c1ccncc1	.	.	1.65µM	.
O=C(CN1CCN(CC(=O)Nc2ccc(Cl)cc2)CC1)Nc1ccc(F)cc1	.	.	?	.
O=C(c1cc2nc(-c3ccc(Cl)cc3)cc(C(F)(F)F)n2n1)N1CCOCC1	.	.	.	10.4µM
COc1ccc(CC(N)c2csc(NC(=O)c3ccc(F)cc3)n2)cc1 (stereo unspecified)	.	/	/	/
O=C1NC(c2ccccc2)=C(c2nc3ccccc3s2)C(c2ccc(F)cc2)N1 (stereo unspecified)	.	.	.	13.1µM
COc1ccc(OC)c2sc(N(CCN(C)C)C(=O)/C=C/c3cccs3)nc12	.	.	?	?
Cc1ccc(OCC(=O)N2CCN(S(=O)(=O)c3ccc4c(c3)OCCO4)CC2)c(C)c1	.	.	?	?
C/C(=N\NC(=O)COc1ccccc1-c1ccccc1)c1cccnc1	.	.	?	.
O=C(CSc1nnc(-c2ccccc2)o1)Nc1ccccc1F	.	.	/	.
O=C(NCc1ccccc1)c1ccc(NC2=NC3CS(=O)(=O)CC3S2)cc1 (stereo unspecified)	.	.	.	?
COc1ccc(-c2nn(-c3ccccc3)cc2C(=O)N2CCN(S(=O)(=O)c3cccc(F)c3)CC2)cc1	.	.	10.4µM	?
O=C1NC[C@H](CCCCN2C[C@H](Cc3ccc(O)cc3)N(Cc3ccccc3)C(=O)C2=O)N(Cc2ccccc2)C1=O	.	/	/	/
O=C(O)[C@@H]1[C@@H]2C[C@H]3c4[nH]c5ccccc5c4CCN3C[C@@H]2CC[C@@H]1O	/	/	?	5.73µM
Cc1ccc(S(=O)(=O)N(Cc2ccccc2)Cc2ccco2)cc1	.	.	?	.
CCCCNC(=O)C1c2cc(OC)c(OC)cc2C(=O)N(C)C1c1cccs1 (stereo unspecified)	.	.	.	2.1µM
CCN(c1ccc(NC(=O)COC(=O)/C=C/c2cccs2)cc1)C(C)C	17.8µM	.	.	.
COCCCNC(=O)CSC1=Nc2ccccc2C2=NC(Cc3c[nH]c4ccccc34)C(=O)N12 (stereo unspecified)	.	.	.	5.22µM
SMILES	AMA1 RON2 block	SARS PLpro yeast	Pf growth 48h	Pf growth 96h
Clc1ncnc2scc(-c3ccccc3)c12	.	.	?	?
CCN(CC)CC(=O)Nc1ccc2c(c1)N(C(=O)CN(CC)CC)c1ccccc1CC2	.	.	10µM	/
Cc1cccc2cc(CN(Cc3ccco3)C(=O)c3cccs3)c(=O)[nH]c12	.	.	10µM	9.3µM
COc1cccc(C(=O)/C=C/Nc2ccc(S(=O)(=O)Nc3ccc(C(C)=O)cc3)cc2)c1	.[2.32 µM]	?	10µM	13µM
O=C(NCc1ccc(F)cc1)Nc1nnc([C@H]2C[C@H](O)[C@@H](CO)O2)s1	.	/	/	/
O=C(N/N=C/c1cc(Br)ccc1O)c1ccncc1	.	.	2.62µM	1.65µM
CCOc1cc(N(CC)CC)ccc1/C=C(/C#N)c1nc2ccccc2[nH]1	.	.	.	8.3µM
C=C(C)CNC(=S)N/N=C(\C)c1cccc(NC(C)=O)c1	.	.	.	?
COc1ccc(CC(=O)Nc2ccccc2N2CCCC2)cc1	.	.	?	?
COc1ccc(C(CCNCc2ccc(F)cc2)c2ccc(F)cc2)cc1 (stereo unspecified)	.	.	4.65µM	?
O=C(N/N=C/c1cc([N+](=O)[O-])ccc1O)c1cccc2cc[nH]c12	.	.	?	3.7µM
O=C(N/N=C/c1cccc2ccccc12)c1ccncc1	.	.	.	?
C/C(Cn1nnc([N+](=O)[O-])n1)=N\NC(=O)c1ccccc1Cl	.	.	7.38µM	9.28µM
Cc1ccc(S(=O)(=O)N2CCCCC2)cc1NC(=O)COC(=O)C1CC2C=CC1C2 (stereo unspecified)	.	.	.	?
COC(=O)c1noc(-c2ccc(OC)cc2)n1	.	.	.	/
COCCn1c(SCC(=O)N2CCc3ccccc3C2)nc2cc(Cl)ccc2c1=O	.	.	?	9.28µM
CN1CCN(c2ccc([N+](=O)[O-])c(NCc3ccco3)c2)CC1	.	.	.	?
CCS(=O)(=O)N1CCC(C(=O)NCCCN2CCC(Cc3ccccc3)CC2)CC1	.	.	.	9.3µM
CCc1ccc(CN(C)C(=O)c2cccc(S(=O)(=O)Nc3ccccc3OC)c2)cc1	.	.	10µM	?
CC(C1CCN(Cc2nc(C3CC3)no2)CC1)N1CCOCC1 (stereo unspecified)	.	.	.	13.1µM
Cn1cc(CN2CCCC(C(=O)c3ccc(-c4ccccc4)c(F)c3)C2)cn1 (stereo unspecified)	.	.	?	?
Clc1ccc(CN2C3=NCCCN3c3ccccc32)c(Cl)c1	.	.	?	1.04µM
CC(=O)OC(C)(C)/C=C/C(=O)[C@](C)(O)[C@H]1[C@H](O)C[C@@]2(C)[C@@H]3CC=C4[C@H](C[C@H](O)C(=O)C4(C)C)[C@]3(C)C(=O)C[C@]12C	.	?	3.7µM	3.3µM
CCC1(c2ccccc2)C(=O)N(C(=O)OC(C)(C)C)N1C(=O)OC(C)(C)C (stereo unspecified)	.	.	13.1µM	?
CCN(C(=O)C(C)OC(=O)CCCNC(=O)c1ccc(Cl)cc1)c1ccccc1 (stereo unspecified)	.	.	?	.
SMILES	AMA1 RON2 block	SARS PLpro yeast	Pf growth 48h	Pf growth 96h
COc1ccccc1-c1nc2c(c(SCC(=O)N3CCCCC3)n1)Cc1c(CO)cnc(C)c1O2	.	.	10µM	1.7µM
COCCCNc1nc2c(-c3ccc(Cl)cc3)nnn2c2ccccc12	.	.	.	11.7µM
CC1=Nc2nc(N3CCCCCC3)c(C#N)c3c4c(nc(c23)N1)N(c1ccc2ccccc2c1)C(=O)C4	.	/	/	/
O=C(COc1ccc2ccc(=O)oc2c1)N1CCN(c2ccccc2)CC1	.	.	.	.
CCN(CC)CCC(c1ccc(N(C)C)cc1)c1c(O)cc(OC)cc1OC (stereo unspecified)	?	.	1.17µM	1.47µM
CN(C)CCCNc1oc(-c2ccccc2Cl)nc1S(=O)(=O)c1ccccc1	.	.	.	?
Cc1ccccc1SCC(=O)Nc1cc(C(F)(F)F)ccc1N1CCOCC1	.	.	2.08µM	4.65µM
COc1cccc(CNC(=O)CCNS(=O)(=O)c2cccc3nonc23)c1	.	.	.	.
CC(C)(C)c1ccc(CN2C3=NCCCN3c3ccccc32)cc1	.	.	3.7µM	.
O=C(CCN1CCOCC1)Nc1c(-c2ccccc2)c2cc(Br)ccc2[nH]c1=O	.	.	?	?
